7 compounds from PubChem BioAssay (NCI) can be followed below.

The panel holds about 83,000 compounds, 20% with a hit somewhere; the sample as a whole holds those more often.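 Interpretation: 100, growth as untreated; towards 0, rising growth inhibition; 0, no net growth; 0 to -100, cell death. Compounds scoring below 10 were considered active.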 Unmarked numbers belong to inactive results. The source made the active and inactive calls.

Holding throughout (test): NCI-60 one-dose screen, 48 h (100 = growth as untreated, 0 = no growth, -100 = all killed)
What all share (details): 10 µM unless noted

The test system of assay [1] is DU-145 prostate.
In assay [2] the test system is K-562 leukemia.
The test system of assay [3] is MALME-3M melanoma.
The test system of assay [4] is MDA-MB-231 breast.
The subject of assay [5] is RXF 393 renal.
The subject of assay [6] is SF-268 CNS.
In assay [7] the test system is SF-295 CNS.
Assay [8] has as its system SF-539 CNS.
Assay [9] concerns UACC-257 melanoma.
For assay [10], the system named is M14 melanoma.
Assay [11] has as its system HCT-15 colon.
Assay [12] relates to HT29 colon.
Assay [13] deals with SNB-75 CNS.
The subject of assay [14] is SNB-19 CNS.
The test system of assay [15] is U251 CNS.
Assay [16] concerns PC-3 prostate.
The subject of assay [17] is SK-MEL-5 melanoma.
For assay [18], the system named is UACC-62 melanoma.
Assay [19] deals with LOX IMVI melanoma.
Assay [20] relates to SK-MEL-28 melanoma.

`N=C1C(c2nc(-c3ccc(Br)cc3)cs2)=C(O)CN1CC1CCCO1` (stereo not given): the growth is 69.7% in assay [1]; 64.1% in assay [2]; 112% in assay [3]; 90.9% in assay [4]; 83% in assay [5]; 87.9% in assay [6]. For the same compound, the growth in assay [7] is 91.5%; in assay [8], 81.4%; in assay [9], 84.3%; in assay [10], 91.5%; in assay [11], 89.5%; in assay [12], 97.5%. In addition, the growth in assay [13] was 78.5%; in assay [14] it was 87.4%; in assay [15], 74.9%; in [16] it was 7.86% (active); in [17] it was 102%; in assay [18], 105%. Further, the figures for the growth in [19] and in assay [20] were 60.7% and 107%, respectively.

As for `C=CCn1c(C)nc2cc(Nc3nc(Cl)nc4ccccc34)ccc21`, the growth in assay [1] is 105%; in assay [2] it was 74.8%; in assay [3], 122%; in [4] it was 89.9%; in assay [5], 87.4%; in assay [6], 89.9%. Moreover, the growth was 84.8% in [7]; 97.4% in assay [8]; 102% in [9]; 110% in [10]; 92.3% in [11]; 98.8% in assay [12]. In addition, the growth was 96.9% in assay [13]; 107% in assay [14]; 95.5% in [15]; 82% in assay [16]; 91.4% in assay [17]; 93.1% in [18]. Also, the figures for the growth in assay [19] and in assay [20] were 104% and 107%, respectively.

`O=c1[nH]c2ccccc2n1C1CCN(CCOc2ccccc2)CC1`: the growth in [1] is 73.4%; in [2], 11.4%; in assay [3] it was 99.9%; in [4], 91.3%; in assay [5], 28%; in assay [6], 92.8%. Besides, the growth in assay [7] is 76.9%; in assay [8], 106%; in [9], 95.1%; in assay [10], 97%; in [11], 85.1%; in assay [12], 99.4%. The growth was 80.5% in [13]; 93.3% in [14]; 88.9% in [15]; 58.9% in [16]; 95.6% in [17]; 86% in assay [18]. The growth in assay [19] was 95.2%; in [20], 102%.

Consider `COc1ccc(-c2nc3ccc4[nH]ncc4c3c3c2CCCC3)cc1B(O)O`, for which the growth in assay [1] was 45.9%; in assay [2], 59.8%; in assay [3] it was 75%; in [4] it was 69.3%; in assay [5] it was 6.38% (active); in assay [6] it was 56.3%. For the same compound, the growth in assay [7] is 56.3%; in assay [8], 52.8%; in assay [9] it was 88.5%; in assay [10] it was 46.5%; in assay [11], 34.4%; in [12], 67.2%. Also, the growth in assay [13] was 18.9%; in assay [14], 82.7%; in assay [15], 78%; in [16], 57.6%; in assay [17], 73.8%; in [18], 47.1%. Moreover, the growth in assay [19] is 40.4%; in assay [20], 68.1%.

Regarding `CCCCCCCCCCN(CCCCCCCCCC)CC(=O)c1ccc2cc(Br)c3ccccc3c2c1`, the growth in assay [1] was 71.7%; in [2], -46.6% (active); in assay [3] it was -78.2% (active); in assay [4] it was 67.1%; in assay [5], 95.5%; in assay [6], 81%. Moreover, the growth was 91.8% in [7]; 89% in assay [8]; 87% in assay [9]; -11.7% (active) in assay [10]; 64.9% in assay [11]; 3.77% (active) in assay [12]. Besides, the growth was 68.7% in assay [13]; 88% in [14]; -9.35% (active) in [15]; -71.7% (active) in [16]; 93.6% in [17]; 93.9% in assay [18]. The growth in assay [19] is 21.6%; in assay [20] it was 113%.

For the compound `Cc1cc[c-]cc1.Fc1c[c-]c(-c2ccccn2)c(F)c1.[Pt+2].c1ccc(P(C[PH+](c2ccccc2)c2ccccc2)c2ccccc2)cc1`, the growth is 17.5% in [1]; 8.02% (active) in [2]; -15.8% (active) in [3]; -9.05% (active) in [4]; 23.1% in assay [5]; 9.02% (active) in [6]. Also, the growth was 6.93% (active) in [7]; 21.5% in assay [8]; -12.1% (active) in assay [9]; 22% in assay [10]; 47% in assay [11]; 16.9% in assay [12]. Further, the growth in assay [13] is 4.48% (active); in assay [14], 17.5%; in assay [15] it was 12.9%; in [16], 11.2%; in assay [17] it was -94.9% (active); in assay [18], 9.82% (active). Further, the figures for the growth in assay [19] and in assay [20] were 18.5% and 36.4%, respectively.

For the compound `COc1ccc(-c2nc3sccn3c2-c2cc(-c3cc(OC)c(OC)c(OC)c3)on2)cc1`, the growth in [1] was 93.3%; in [2], 47.4%; in [3], 105%; in [4], 80.9%; in [5] it was 110%; in assay [6], 98.2%. Further, the growth in [7] was 109%; in [8], 73.7%; in [9] it was 141%; in assay [10], 91.7%; in assay [11] it was 96.9%; in assay [12], 86.1%. Besides, the growth in [13] was 77.4%; in assay [14] it was 87.5%; in [15] it was 107%; in assay [16] it was 58.9%; in assay [17], 68.7%; in [18], 89.1%. The growth in assay [19] was 90.5%; in [20], 127%.
